In publication PMC7862700, “An all-to-all approach to the identification of sequence-specific readers for epigenetic DNA modifications on cytosine”:

Experiments:
Assay in all cases: DAPPL (digital affinity profiling via proximity ligation, sequencing); 10 mM Tris-HCl pH 7.5, 50 mM NaCl, 1 mM DTT, 4% glycerol, room temperature, 30 min; GST-TFs on glutathione beads, 16-mer random dsDNA library, 0.1% formaldehyde crosslink after washing; high values mean tight binding
Conditions in all cases: protein: recombinant; tags: N-terminal GST; dsDNA, one strand shown
[1] = molecular target: T1, SPDEF (Homo sapiens, UniProt O95238 1-335)
T1 sequence: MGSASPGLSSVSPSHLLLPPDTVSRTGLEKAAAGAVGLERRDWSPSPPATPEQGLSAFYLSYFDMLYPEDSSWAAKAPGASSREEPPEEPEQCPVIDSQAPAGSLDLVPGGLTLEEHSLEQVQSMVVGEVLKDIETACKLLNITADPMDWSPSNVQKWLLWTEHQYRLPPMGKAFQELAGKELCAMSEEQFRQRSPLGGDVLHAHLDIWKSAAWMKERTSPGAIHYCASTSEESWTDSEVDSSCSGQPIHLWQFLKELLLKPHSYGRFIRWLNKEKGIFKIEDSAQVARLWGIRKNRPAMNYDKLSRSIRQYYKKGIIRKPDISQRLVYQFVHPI
Method in brief: (§1)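 Binding signal is defined as a hexamer's read frequency for one factor over its frequency for the tag-only sample. To obtain reads, GST-fused human transcription factors were expressed in yeast, captured on glutathione beads, barcoded with DNA and pooled with that sample. Pools met 200 nmole of a 16-mer random double-stranded DNA library in Tris/NaCl/DTT/glycerol buffer for 30 min at room temperature before washing, 0.1% formaldehyde crosslinking, proximity ligation (BsaI/T4 ligase, 1 h, 37 °C), PCR and Illumina NextSeq500 sequencing.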

[2] = molecular target: T2, GABPA (Homo sapiens, UniProt Q06546 1-454)
T2 sequence: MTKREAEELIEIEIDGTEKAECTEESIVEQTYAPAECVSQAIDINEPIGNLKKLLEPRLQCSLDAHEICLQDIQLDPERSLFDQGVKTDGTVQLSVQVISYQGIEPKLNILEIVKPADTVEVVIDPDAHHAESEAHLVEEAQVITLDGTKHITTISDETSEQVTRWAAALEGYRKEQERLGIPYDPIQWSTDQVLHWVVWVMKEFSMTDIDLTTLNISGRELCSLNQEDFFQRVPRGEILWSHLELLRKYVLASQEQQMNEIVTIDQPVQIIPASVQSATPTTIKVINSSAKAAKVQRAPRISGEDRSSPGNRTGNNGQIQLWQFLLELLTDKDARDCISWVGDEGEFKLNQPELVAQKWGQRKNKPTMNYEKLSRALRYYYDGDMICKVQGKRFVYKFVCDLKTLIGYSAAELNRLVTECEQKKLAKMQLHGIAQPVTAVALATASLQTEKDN
Method in brief: as §1

[3] = molecular target: T3, ERG (Homo sapiens, UniProt P11308 1-479)
T3 sequence: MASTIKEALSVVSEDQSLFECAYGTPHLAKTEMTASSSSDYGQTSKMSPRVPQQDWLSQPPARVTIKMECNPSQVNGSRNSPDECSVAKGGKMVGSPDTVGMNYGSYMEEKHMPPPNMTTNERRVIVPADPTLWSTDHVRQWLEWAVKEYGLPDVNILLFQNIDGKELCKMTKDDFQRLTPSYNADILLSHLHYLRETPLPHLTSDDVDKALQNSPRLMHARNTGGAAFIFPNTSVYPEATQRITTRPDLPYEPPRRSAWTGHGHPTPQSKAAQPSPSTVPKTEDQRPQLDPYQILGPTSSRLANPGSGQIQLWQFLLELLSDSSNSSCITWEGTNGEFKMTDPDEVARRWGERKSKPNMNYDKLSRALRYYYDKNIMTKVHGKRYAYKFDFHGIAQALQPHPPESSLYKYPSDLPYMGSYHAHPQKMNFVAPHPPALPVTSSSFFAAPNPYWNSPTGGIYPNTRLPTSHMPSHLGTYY
Method in brief: as §1

[4] = molecular target: T4, EHF (Homo sapiens, UniProt Q9NZC4 1-300)
T4 sequence: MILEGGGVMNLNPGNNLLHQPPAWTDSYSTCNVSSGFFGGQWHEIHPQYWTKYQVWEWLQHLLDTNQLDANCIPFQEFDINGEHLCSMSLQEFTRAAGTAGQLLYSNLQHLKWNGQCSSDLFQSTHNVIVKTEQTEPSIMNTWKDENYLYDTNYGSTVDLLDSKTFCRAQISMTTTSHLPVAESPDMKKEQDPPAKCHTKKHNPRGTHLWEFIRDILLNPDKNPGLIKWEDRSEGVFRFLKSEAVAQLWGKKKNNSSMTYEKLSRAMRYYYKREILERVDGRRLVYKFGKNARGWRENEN
Method in brief: as §1

[5] = molecular target: SPIB (Homo sapiens, UniProt Q01892 1-262)
Method in brief: as §1

[6] = molecular target: T5, ELK3 (Homo sapiens, UniProt P41970 1-407)
T5 sequence: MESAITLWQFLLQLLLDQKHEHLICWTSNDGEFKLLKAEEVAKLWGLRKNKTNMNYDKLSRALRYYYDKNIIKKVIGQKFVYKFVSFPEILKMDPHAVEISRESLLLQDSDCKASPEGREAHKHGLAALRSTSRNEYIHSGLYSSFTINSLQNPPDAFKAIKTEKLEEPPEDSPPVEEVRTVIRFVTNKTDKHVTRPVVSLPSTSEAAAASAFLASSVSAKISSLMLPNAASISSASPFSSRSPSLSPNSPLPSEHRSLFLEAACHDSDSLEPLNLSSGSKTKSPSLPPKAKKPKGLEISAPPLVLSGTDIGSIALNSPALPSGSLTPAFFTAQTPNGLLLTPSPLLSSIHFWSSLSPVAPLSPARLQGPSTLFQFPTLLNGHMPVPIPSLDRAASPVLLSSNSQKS
Method in brief: as §1

[7] = molecular target: T6, SPIC (Homo sapiens, UniProt Q8N5J4 1-248)
T6 sequence: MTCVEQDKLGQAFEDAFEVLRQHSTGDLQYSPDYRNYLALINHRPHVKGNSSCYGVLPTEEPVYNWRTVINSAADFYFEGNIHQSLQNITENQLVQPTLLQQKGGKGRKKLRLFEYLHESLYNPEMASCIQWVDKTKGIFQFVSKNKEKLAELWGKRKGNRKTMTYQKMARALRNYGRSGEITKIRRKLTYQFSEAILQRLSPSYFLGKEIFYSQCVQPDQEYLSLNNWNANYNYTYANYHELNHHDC
Method in brief: as §1

[8] = molecular target: ELF4 (Homo sapiens, UniProt Q99607 1-663)
Method in brief: as §1

[9] = molecular target: T7, ELK4 (Homo sapiens, UniProt P28324-2 1-405)
T7 sequence: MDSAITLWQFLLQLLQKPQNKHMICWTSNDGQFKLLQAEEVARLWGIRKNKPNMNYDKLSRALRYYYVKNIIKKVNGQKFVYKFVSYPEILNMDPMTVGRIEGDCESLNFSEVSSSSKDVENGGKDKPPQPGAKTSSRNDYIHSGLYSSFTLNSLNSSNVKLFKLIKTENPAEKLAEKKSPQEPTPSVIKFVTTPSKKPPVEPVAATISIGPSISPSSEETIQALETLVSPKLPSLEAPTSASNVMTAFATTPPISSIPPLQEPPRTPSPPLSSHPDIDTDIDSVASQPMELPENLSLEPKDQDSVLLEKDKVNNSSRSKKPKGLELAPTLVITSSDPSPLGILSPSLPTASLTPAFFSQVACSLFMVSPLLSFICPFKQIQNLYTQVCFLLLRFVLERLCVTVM
Method in brief: as §1

[10] = molecular target: T8, ERF (Homo sapiens, UniProt P50548 1-548)
T8 sequence: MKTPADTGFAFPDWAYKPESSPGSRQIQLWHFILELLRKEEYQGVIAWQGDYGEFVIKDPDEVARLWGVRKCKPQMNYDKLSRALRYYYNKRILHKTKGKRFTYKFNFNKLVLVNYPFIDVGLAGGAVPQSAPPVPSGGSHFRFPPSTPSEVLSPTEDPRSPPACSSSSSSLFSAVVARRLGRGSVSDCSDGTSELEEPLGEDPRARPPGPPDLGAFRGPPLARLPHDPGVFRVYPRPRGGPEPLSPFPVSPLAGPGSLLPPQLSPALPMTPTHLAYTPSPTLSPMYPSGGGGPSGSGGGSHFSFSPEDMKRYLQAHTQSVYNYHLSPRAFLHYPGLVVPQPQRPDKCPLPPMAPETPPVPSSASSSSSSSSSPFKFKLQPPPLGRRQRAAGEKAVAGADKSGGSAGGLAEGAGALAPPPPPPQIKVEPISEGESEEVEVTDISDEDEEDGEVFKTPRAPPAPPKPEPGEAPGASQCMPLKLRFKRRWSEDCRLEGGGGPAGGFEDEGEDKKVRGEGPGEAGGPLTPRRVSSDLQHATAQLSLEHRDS
Method in brief: as §1

[11] = molecular target: T9, ETV3L (Homo sapiens, UniProt Q6ZN32 1-361)
T9 sequence: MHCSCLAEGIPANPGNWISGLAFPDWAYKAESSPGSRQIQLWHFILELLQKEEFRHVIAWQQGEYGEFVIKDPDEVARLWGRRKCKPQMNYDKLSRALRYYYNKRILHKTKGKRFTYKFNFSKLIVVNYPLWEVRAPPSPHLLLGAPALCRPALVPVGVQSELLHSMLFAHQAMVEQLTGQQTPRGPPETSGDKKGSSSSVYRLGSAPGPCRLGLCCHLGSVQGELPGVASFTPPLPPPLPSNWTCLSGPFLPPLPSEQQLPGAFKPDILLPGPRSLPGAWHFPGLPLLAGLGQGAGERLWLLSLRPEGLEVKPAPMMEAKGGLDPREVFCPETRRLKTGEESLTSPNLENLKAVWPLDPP
Method in brief: as §1

[12] = molecular target: T10, ETS2 (Homo sapiens, UniProt P15036 1-469)
T10 sequence: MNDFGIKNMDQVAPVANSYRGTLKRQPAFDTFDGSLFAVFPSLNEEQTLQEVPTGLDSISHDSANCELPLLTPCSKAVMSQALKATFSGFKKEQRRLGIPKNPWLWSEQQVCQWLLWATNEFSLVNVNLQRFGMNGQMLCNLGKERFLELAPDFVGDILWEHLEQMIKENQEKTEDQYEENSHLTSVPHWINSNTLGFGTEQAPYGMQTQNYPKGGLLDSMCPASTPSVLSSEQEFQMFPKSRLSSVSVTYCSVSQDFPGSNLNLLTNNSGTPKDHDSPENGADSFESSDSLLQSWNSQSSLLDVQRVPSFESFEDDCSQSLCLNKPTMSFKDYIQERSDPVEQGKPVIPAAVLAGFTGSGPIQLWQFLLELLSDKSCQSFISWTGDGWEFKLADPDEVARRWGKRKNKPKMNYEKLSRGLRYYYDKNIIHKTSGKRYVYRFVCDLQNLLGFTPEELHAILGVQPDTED
Method in brief: as §1

[13] = molecular target: T11, ETV7 (Homo sapiens, UniProt Q9Y603 1-341)
T11 sequence: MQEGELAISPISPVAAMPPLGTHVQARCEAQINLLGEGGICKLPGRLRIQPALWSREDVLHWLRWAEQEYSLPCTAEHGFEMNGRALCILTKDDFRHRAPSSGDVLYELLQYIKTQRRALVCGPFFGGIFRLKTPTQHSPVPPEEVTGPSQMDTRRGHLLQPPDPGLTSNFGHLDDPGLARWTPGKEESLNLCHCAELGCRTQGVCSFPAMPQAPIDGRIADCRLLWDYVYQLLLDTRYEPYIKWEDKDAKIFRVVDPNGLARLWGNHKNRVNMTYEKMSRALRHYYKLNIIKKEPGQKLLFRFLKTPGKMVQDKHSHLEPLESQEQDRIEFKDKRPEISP
Method in brief: as §1

[14] = molecular target: ETV6 (Homo sapiens, UniProt P41212 1-452)
Method in brief: as §1

ELF4, sequence (Q99607 whole entry): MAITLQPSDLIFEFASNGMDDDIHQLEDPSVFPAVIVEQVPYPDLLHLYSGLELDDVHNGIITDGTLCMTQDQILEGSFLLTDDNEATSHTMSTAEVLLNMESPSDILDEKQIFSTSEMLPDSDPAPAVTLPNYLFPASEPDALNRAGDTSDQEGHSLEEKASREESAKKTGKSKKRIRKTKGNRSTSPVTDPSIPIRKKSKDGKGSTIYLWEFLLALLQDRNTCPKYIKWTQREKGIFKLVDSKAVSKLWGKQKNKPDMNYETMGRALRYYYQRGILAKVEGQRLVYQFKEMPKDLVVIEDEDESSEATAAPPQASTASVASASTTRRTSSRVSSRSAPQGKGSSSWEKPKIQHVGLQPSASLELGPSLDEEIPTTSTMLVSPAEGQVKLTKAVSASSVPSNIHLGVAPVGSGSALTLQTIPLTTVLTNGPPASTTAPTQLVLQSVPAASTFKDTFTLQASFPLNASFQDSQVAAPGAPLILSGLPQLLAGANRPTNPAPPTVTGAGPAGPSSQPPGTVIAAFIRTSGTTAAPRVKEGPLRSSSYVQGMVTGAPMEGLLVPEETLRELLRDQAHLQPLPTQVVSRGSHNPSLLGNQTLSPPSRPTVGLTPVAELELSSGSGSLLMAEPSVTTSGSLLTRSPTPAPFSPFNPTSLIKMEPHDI
ETV6, sequence (P41212 whole entry): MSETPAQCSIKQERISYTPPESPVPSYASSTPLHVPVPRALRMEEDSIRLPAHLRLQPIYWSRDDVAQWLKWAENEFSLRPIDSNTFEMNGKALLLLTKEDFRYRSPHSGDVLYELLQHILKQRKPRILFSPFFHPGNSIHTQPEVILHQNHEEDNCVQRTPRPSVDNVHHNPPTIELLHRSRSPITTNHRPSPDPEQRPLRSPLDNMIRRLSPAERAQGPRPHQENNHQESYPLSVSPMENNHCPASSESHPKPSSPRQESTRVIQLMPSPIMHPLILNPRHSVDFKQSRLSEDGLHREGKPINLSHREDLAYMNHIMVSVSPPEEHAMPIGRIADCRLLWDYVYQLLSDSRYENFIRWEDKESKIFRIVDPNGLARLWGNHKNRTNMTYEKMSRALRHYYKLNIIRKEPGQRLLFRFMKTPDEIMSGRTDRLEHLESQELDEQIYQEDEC
SPIB, sequence (Q01892 whole entry): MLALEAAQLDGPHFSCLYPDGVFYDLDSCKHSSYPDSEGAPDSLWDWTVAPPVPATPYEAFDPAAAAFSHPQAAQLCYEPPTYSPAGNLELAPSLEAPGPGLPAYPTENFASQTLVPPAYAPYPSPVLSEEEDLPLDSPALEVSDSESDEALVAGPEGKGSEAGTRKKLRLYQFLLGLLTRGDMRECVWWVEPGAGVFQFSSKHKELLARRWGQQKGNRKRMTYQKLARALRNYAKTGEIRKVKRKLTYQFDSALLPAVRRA

TAAGTC
binding signal [1]: 1.01 fold enrichment (6-mer frequency, TF over GST control)

GGTAAC
binding signal [2]: 1.03 fold enrichment (6-mer frequency, TF over GST control)
binding signal [3]: 1.01 fold enrichment (6-mer frequency, TF over GST control)
binding signal [4]: 1.09 fold enrichment (6-mer frequency, TF over GST control)
binding signal [5]: 1.02 fold enrichment (6-mer frequency, TF over GST control)
binding signal [6]: 1 fold enrichment (6-mer frequency, TF over GST control)
binding signal [7]: 1.03 fold enrichment (6-mer frequency, TF over GST control)
binding signal [8]: 1.01 fold enrichment (6-mer frequency, TF over GST control)
binding signal [9]: 1.03 fold enrichment (6-mer frequency, TF over GST control)
binding signal [10]: 1 fold enrichment (6-mer frequency, TF over GST control)
binding signal [11]: 1 fold enrichment (6-mer frequency, TF over GST control)
binding signal [12]: 1.02 fold enrichment (6-mer frequency, TF over GST control)
binding signal [13]: 1.05 fold enrichment (6-mer frequency, TF over GST control)
binding signal [14]: 1.04 fold enrichment (6-mer frequency, TF over GST control)
